# Source: PubChem (National Center for Advancing Translational Sciences (NCATS))
# VDR inh – Inhibitors of the vitamin D receptor (VDR): qHTS; Vitamin D3 receptor (Homo sapiens), P11473; VDR-SRC2-3 peptide fluorescence polarization, 2 h; Potency, µM, actives largely listed as inhibitors; 400,000 tested, 0.93% active
#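 Signal is fluorescence polarization, reporting how far test compounds block the interaction of VDR with the SRC2-3 coregulator peptide after a 2 h room-temperature incubation.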
# PLK1 PBD inh – qHTS for Inhibitors of PLK1-PDB (polo-like kinase 1 - polo-box domain): Primary Screen | Plk1 PBD binding of FITC phosphopeptide, fluorescence polarization | AID 720504, 2013 | 360,000 tested, 2.8% active | Potency, µM, hits mostly inhibitors; also: series mostly up to about 57 µM; nearly all actives have a fitted effect of over 65% in size
# Target sequence (P53350 whole entry, looked up, the tested form may be a part): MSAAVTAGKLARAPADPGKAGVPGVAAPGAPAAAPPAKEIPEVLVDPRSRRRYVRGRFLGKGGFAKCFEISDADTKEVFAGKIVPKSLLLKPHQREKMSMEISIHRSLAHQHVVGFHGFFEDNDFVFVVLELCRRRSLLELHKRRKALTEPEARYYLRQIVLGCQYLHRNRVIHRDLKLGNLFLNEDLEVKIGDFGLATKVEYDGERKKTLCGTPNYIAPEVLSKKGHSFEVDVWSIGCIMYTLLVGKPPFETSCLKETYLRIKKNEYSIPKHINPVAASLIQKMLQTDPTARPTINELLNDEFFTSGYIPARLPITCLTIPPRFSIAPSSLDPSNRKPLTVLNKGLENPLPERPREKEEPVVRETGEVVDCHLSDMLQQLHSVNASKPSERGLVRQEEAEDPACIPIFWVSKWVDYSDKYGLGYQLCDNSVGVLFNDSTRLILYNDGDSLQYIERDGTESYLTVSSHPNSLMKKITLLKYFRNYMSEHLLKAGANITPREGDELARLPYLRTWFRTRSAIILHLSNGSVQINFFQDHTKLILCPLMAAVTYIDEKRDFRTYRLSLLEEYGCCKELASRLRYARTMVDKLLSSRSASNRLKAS
# TDP1 cell CPT – qHTS for Inhibitors of human tyrosyl-DNA phosphodiesterase 1 (TDP1): qHTS in cells in presence of CPT | chicken DT40 Tdp1-/-;hTDP1 cells + 20 nM CPT, ATP luminescence, 48 h | 420,000 tested, 12% active | Potency, µM (doses to about 46.2 µM), actives largely listed as inhibitors; also: nearly all actives have a fitted effect of over 55% in size
#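 Chicken DT40 Tdp1-/- cells stably complemented with human TDP1 were seeded at 400 cells/well in medium containing 20 nM camptothecin, exposed to pin-transferred compounds, and grown at 37 °C for at least 48 hr. Viability was read as ATP luminescence.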
# DT40 TDP1 no CPT – qHTS for Inhibitors of human tyrosyl-DNA phosphodiesterase 1 (TDP1): qHTS in cells in absence of CPT; DT40 Tdp1-/- hTDP1 cells, no CPT, ATP luminescence, 48 h; Potency, µM (series often up to 46.2 µM), hits mostly inhibitors; 420,000 tested, 15% active; also: nearly all actives have a fitted effect of over 55% in size
#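 A cellular qHTS used chicken DT40 cells lacking endogenous Tdp1 but carrying stably transfected human TDP1. Compounds were applied without camptothecin, and cell growth kinetics were judged by ATP-dependent luminescence after ≥48 hr.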
# KAT2A inh – qHTS Assay for Inhibitors of GCN5L2; Potency, µM (series often up to 58.9 µM), most hits filed as inhibitors; GCN5L2 HAT assay, ThioGlo1 CoA-SH fluorescence; AID 504327, 2011; 390,000 tested, 0.21% active
#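 ThioGlo1-coupled HAT assay: 20nM GCN5L2, 70uM acetyl-CoA, 75uM H3(1-25) peptide, pH 7.5. Fluorescence read at 340/540nm at start and after 20 min at room temperature.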
# TDP1 block – qHTS Assay for Inhibitors of Tyrosyl-DNA Phosphodiesterase (TDP1); Potency, µM (top dose mostly 130 µM), hits mostly inhibitors; Tyrosyl-DNA phosphodiesterase 1 (Homo sapiens), Q9NUW8; recombinant TDP1, AlphaScreen DNA substrate cleavage; AID 485290, 2010; 350,000 tested, 0.28% active; also: nearly all actives have a fitted effect of over 40% in size
#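 AlphaScreen read-out: signal falls as enzyme removes the 3' tyrosine-FITC from a 5'-biotinylated DNA oligo (15 nM, 5 min, RT). Enzyme was E. coli-made recombinant Tdp1 at 1 nM, exposed to compound for 15 min beforehand; beads 10 ug/ml, 10 min.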
# Hits are given with their value; 0 = inactive; ? = inconclusive; - = not tested or not shown. Most compounds without a hit are left out; they make up all but 18% or so of the library. Calls follow the shape of the dose curve; as a rule, active = well fitted curve in the direction sought with a large enough effect; inconclusive = small, poorly fitted or top-dose-only effect, or another doubt; inactive = no such curve, though single readings can be large; an effect the other way counts as inactive or inconclusive.
SMILES,VDR inh,PLK1 PBD inh,TDP1 cell CPT,DT40 TDP1 no CPT,KAT2A inh,TDP1 block
Cc1cc(C(=O)N/N=C/c2ccc([N+](=O)[O-])cc2)c2ccccc2n1,0,0,2.9µM,3.3µM,0,0
CCN(CC)c1ccc(S(=O)(=O)N2CCOCC2)cc1NC(=O)CSc1ccccc1,0,0,16.4µM,?,0,0
O=c1nc(/C=C/c2cccn2-c2ccc([N+](=O)[O-])cc2)cc(C(F)(F)F)[nH]1,0,?,0,0,0,0
c1ccc2nc(NN=C3CCCCC3)ccc2c1,0,0,?,?,-,-
COc1cccc(N2CC(NS(=O)(=O)c3cccnc3)CC2=O)c1 (configuration not stated),0,0,0,0,0,-
Cc1cc(C)cc(OCC(=O)OCC(=O)NC2CC2)c1,0,0,0,0,0,0
COc1ccc(C(=O)NCc2nnc(SC)n2Cc2ccccc2)cc1,0,0,0,0,0,0
COc1ccc(CN2CC(COCc3ccccc3)Oc3ccccc3S2(=O)=O)cc1 (configuration not stated),0,0,?,?,0,0
COc1cc(-c2nc3cnccn3c2Nc2ccc(C)cc2)ccc1O,0,0,?,?,0,0
CC(C)CC(=O)OC(C)(C)[C@@H]1Cc2c(ccc3ccc(=O)oc23)O1,0,0,?,?,0,0
CC(=O)c1cccc(NC(=O)C2Cc3c(-c4cccc(C(C)=O)c4)ccnc3O2)c1 (configuration not stated),-,0,16µM,15µM,-,-
CCc1ccc(OCc2ccccc2C(=O)Nc2ccc3nc(C)cc(N)c3c2)cc1,0,-,5.01µM,3.16µM,0,0
O=C(Nc1ccccc1)Nc1cc(Cl)cc(Cl)c1,0,0,6.51µM,11.6µM,0,0
Cc1cccc(C)c1NC(=O)C(c1ccccc1)N1CCC(c2ccccc2)CC1 (configuration not stated),-,0,?,15µM,-,-
Cc1cc(N(C)Cc2ccccc2)nc(-c2ccccc2)n1,0,0,?,26µM,0,0
CCOC(=O)c1cnc2ccccc2c1Nc1cc(C(=O)O)ccc1C,0,0,0,0,0,0
CCOC(=O)C1CCC(CN(Cc2ccc(Cl)cc2)S(=O)(=O)c2cc(Cl)cc(Cl)c2)CC1 (configuration not stated),0,-,21µM,10µM,0,0
Cc1csc(NC(=O)C(NC(=O)c2ccccc2F)C(C)C)n1 (configuration not stated),0,0,?,20.6µM,0,0
Cc1ccc(S(=O)(=O)C(CNC(=O)C(=O)NCCc2ccccc2)c2cccs2)cc1 (configuration not stated),0,-,16µM,15µM,0,0
NC1CCc2ccc([N+](=O)[O-])cc21 (configuration not stated),-,-,0,?,-,-
CCN(CC(=O)NC1CCS(=O)(=O)C1)C(C)C(=O)Nc1ccc(F)cc1 (configuration not stated),0,0,0,0,0,0
COc1cc(C2CC(=O)c3c([nH]c(C(=O)OCc4ccc(C)cc4)c3C)C2)cc(OC)c1OC (configuration not stated),0,-,1.5µM,0.92µM,0,0
COc1cc2oc(-c3ccc(O)cc3)cc(=O)c2c(OC)c1O,0,0,?,?,0,0
Cc1cc(-c2ccc(C)c(S(=O)(=O)Nc3ccccc3C(F)(F)F)c2)on1,0,-,?,?,0,0
CCN1C(=O)[C@H]2[C@H]3CN=C(SCc4ccc(Cl)cc4)N3[C@@](C)(C(=O)OC)[C@H]2C1=O,0,0,?,?,0,0
SMILES,VDR inh,PLK1 PBD inh,TDP1 cell CPT,DT40 TDP1 no CPT,KAT2A inh,TDP1 block
CCCCN(C)c1c(C)nc2ccc(C(=O)Nc3ccc(OC)c(OC)c3)cn12,-,0,?,15µM,-,-
O=S(=O)(Nc1ccc(-c2ccc(N3CCCCCC3)nn2)cc1)c1cccc(C(F)(F)F)c1,0,-,15µM,?,0,0
Cc1c(Cl)c([N+](=O)[O-])nn1CCCC(=O)NC1CCCCC1,0,0,0,0,0,0
COc1ccc(-c2cc3nc(C)n(N)c(=O)c3s2)cc1,0,0,5.8µM,5.8µM,0,-
Cc1cccc(-n2c(O)c(C=Nc3ccccc3O)c3ccccc3c2=O)n1,0,0,0,?,0,-
Cc1c(Cl)cccc1NC(=O)CN1C(=O)COc2ccc(S(=O)(=O)N3CCCCCC3)cc21,0,-,16µM,?,0,0
O=S1(=O)CC(N2CC=CC2)CN1Cc1ccc(F)cc1 (configuration not stated),-,0,?,0,-,-
O=S(=O)(c1ccccc1)[C@@]1(c2ccc(Br)cc2)C[C@@H]2ON=C(c3ccccc3)[C@@H]2C1,0,0,?,12µM,0,0
CSc1nc(COC(=O)NC(C)C)c(COC(=O)NC(C)C)n1Cc1ccccc1,-,0,9.2µM,13µM,-,-
